In a collection of fitness landscapes (doi:10.1016/j.celrep.2020.107928):
Over roughly 81,000 sequences, “one-hybrid fitness for binding NBS DNA” has its median near -0.1; the highest 2% begin near 0.36. The sample holds the highest values, similar sequences and a random draw of the others, so the mix is not that of the screen.

B1: Caulobacter ParB omega fusion; a variant is named by its letters at X, in order, B8GW30 (parent)
chain: MESVVVGEPGMSEGRRGLGRGLSALLGEVDAAPAQAPGEQLGGSREAPIEILQRNPDQPRRTFREEDLEDLSNSIREKGVLQPILVRPSPDTAGEYQIVAGERAWRAAQRAGLKTVPIMVRELDDLAVLEIGIIENVQRADLNVLEEALSYKVLMEKFERTQENIAQTIGKSXSHVANXMRLLXLPDEVQSYLVSGELTAXHARAIAAAADPVALAKQIIEGGLSVRETEALARKAPNLSAGKSKGGRPPRVKDTDTQALESDLSSVLGLDVSIDHRGSTGTLTITYATLEQLDDLCNRLTRGI

Variants of: B1
Test: one-hybrid fitness for binding NBS DNA (the Noc-binding site; scaled: cognate 1, non-cognate 0); higher = stronger binding
Conditions: with NBS DNA site
How it was run: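 Selection: bacterial one-hybrid in E. coli USO, HIS3 reporter with the site 19 bp from the promoter, 48 hours at 37°C on M9-minus-histidine plus 0.1 mM IPTG and 5 mM 3-AT. Libraries were Caulobacter ParB with four randomised specificity codons, sequenced on Illumina before and after selection. Fitness is the rescaled log change in variant-to-wild-type read ratio, anchored to the cognate and non-cognate sites.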

one-hybrid fitness for binding NBS DNA, 0.226:
KTNT

one-hybrid fitness for binding NBS DNA, 0.295:
RLRA

one-hybrid fitness for binding NBS DNA, 0.624:
VRRR

one-hybrid fitness for binding NBS DNA, 0.268:
RCCA

one-hybrid fitness for binding NBS DNA, 0.67:
QKQR

one-hybrid fitness for binding NBS DNA, 0.482:
RCGS

one-hybrid fitness for binding NBS DNA, 0.363:
QKIT

one-hybrid fitness for binding NBS DNA, 0.282:
RRPA

one-hybrid fitness for binding NBS DNA, 0.265:
KRNH

one-hybrid fitness for binding NBS DNA, 0.216:
KCRS

one-hybrid fitness for binding NBS DNA, 0.358:
KRFS

one-hybrid fitness for binding NBS DNA, 0.306:
QKPT

one-hybrid fitness for binding NBS DNA, 0.476:
RSHR

one-hybrid fitness for binding NBS DNA, 0.264:
KRES

one-hybrid fitness for binding NBS DNA, 0.44:
RREA

one-hybrid fitness for binding NBS DNA, 0.62:
VRKR

one-hybrid fitness for binding NBS DNA, 0.314:
QRVC

one-hybrid fitness for binding NBS DNA, 0.475:
QKCT

one-hybrid fitness for binding NBS DNA, 0.671:
RRRA

one-hybrid fitness for binding NBS DNA, 0.591:
RRMA

one-hybrid fitness for binding NBS DNA, 0.46:
RNKT

one-hybrid fitness for binding NBS DNA, 0.566:
QKGT

one-hybrid fitness for binding NBS DNA, 0.383:
QMKC

one-hybrid fitness for binding NBS DNA, 0.246:
VCRR
QSQH

one-hybrid fitness for binding NBS DNA, 0.346:
QTQH

one-hybrid fitness for binding NBS DNA, 0.307:
RCHA

one-hybrid fitness for binding NBS DNA, 0.387:
KRCS

one-hybrid fitness for binding NBS DNA, 0.523:
QHQR

one-hybrid fitness for binding NBS DNA, 0.511:
QKYT

one-hybrid fitness for binding NBS DNA, ≤ 0.2:
FLQS
QVPL
LTRI
GFGY
SVNC
RSHA
RCWA
RPWA
RPCA
PPGV
IQLC
EVWT
YTCT
YRGS
DVKL
HVRW
NNGC
RCMA
RSQA
RSLA
RCLA
RPMA
RCIA
APCY
TLCF
NTLF
CLPC
DMHR
GSQM
RSEA
RCEA
STQW
SNSF
WTSV
QTIQ
QTWQ
YDNH
MVEY
KRAD
KRHN
KRHD
KRDH
KRRP
GYTL
SSDL
SLMH
HKYA
YCMR
HEIR
KRQN
KRSN
VPML
PIAK
QDVN
APGE
GIHG
KCYL
KRCN
KRWH
KRCH
KRWN
WTHQ
AAML
VNPF
GHPM
CVHG
RNRP
RNYT
RNKD
RNDT
RNYS
RNVT
YKHS
KGVE
RMGP
RMGD
RIGP
RIGN
RSGN
RLGP
RSGD
RLGD
CRQG
LDLL
AGNM
AITP
AYSK
DEHT
IPES
ERQV
QYAC
KLFS
EADR
KFKV
RTGD
RKGN
RAGD
RHGD
RKGD
RAGN
RHGN
RTGN
LATQ
NNCL
PCCV
VENS
FMGS
DHPH
KDLT
ENHG
NCII
SQRK
MVPG
RFGS
RPGS
GNMC
FFRR
NETT
VRDR
VCNR
VRVR
TYNY
VWLM
RPGK
RSHN
RPHR
RSHD
LSID
YTWT
SVNS
PHLC
NPYT
QTQD
QIQN
QAQP
QSQN
QIQD
QAQN
SVRD
NSML
LLKM
MPSK
KHMV
QKQG
QPQR
QKQN
QGQR
QHQD
QDQR
YKRT
SATK
TSAP
DITY
QYQG
QYQY
QYQM
QYQP
QHTQ
IKPC
QEEP
QTAE
AHII
QTLG
QKIC
QSVC
QMVC
QKVC
QMNC
HLMG
TSYM
HDED
PFKY
LLIF
QCLE
HMAT
CQKM
RIAG
QPKC
QTVC
QTPC
QHYC
QHVC
KAAT
GLAF
PDTG
GSLV
QKCC
QKHC
QKCY
QKHM
QKWG
SRNN
GDKC
RTGY
ARHT
RTFI
IIAL
HVSG
PVMQ
YSMW
LTAH
AHPT
NKRT
QKGG
QKSM
QKGM
QKSG
QKLY
DKRT
TSRY
RQHL
HCVL
SCSP
SVIR

one-hybrid fitness for binding NBS DNA, 0.304:
QLKC

one-hybrid fitness for binding NBS DNA, 0.217:
KRRN

one-hybrid fitness for binding NBS DNA, 0.757:
QTQR
QKRT

one-hybrid fitness for binding NBS DNA, 0.305:
RFHR

one-hybrid fitness for binding NBS DNA, 0.446:
QYQT

one-hybrid fitness for binding NBS DNA, 0.28:
KRDS

one-hybrid fitness for binding NBS DNA, 0.535:
QSQR

one-hybrid fitness for binding NBS DNA, 0.239:
VRYR

one-hybrid fitness for binding NBS DNA, 0.549:
KRRS
QKHT

one-hybrid fitness for binding NBS DNA, 0.221:
KRQH

one-hybrid fitness for binding NBS DNA, 0.443:
KRQS

one-hybrid fitness for binding NBS DNA, 0.422:
KRRH

one-hybrid fitness for binding NBS DNA, 0.205:
KRSH

one-hybrid fitness for binding NBS DNA, 0.66:
RRHA

one-hybrid fitness for binding NBS DNA, 0.491:
RNRS
RTGS

one-hybrid fitness for binding NBS DNA, 0.303:
QRIC

one-hybrid fitness for binding NBS DNA, 0.309:
RARA

one-hybrid fitness for binding NBS DNA, 0.419:
RSGS
RLGS

one-hybrid fitness for binding NBS DNA, 0.421:
KRSS

one-hybrid fitness for binding NBS DNA, 0.238:
RCQA

one-hybrid fitness for binding NBS DNA, 0.39:
QIQR

one-hybrid fitness for binding NBS DNA, 0.466:
RAGS

one-hybrid fitness for binding NBS DNA, 0.576:
RKGS

one-hybrid fitness for binding NBS DNA, 0.391:
RNRT

one-hybrid fitness for binding NBS DNA, 0.526:
QKST

one-hybrid fitness for binding NBS DNA, 0.349:
QAKC

one-hybrid fitness for binding NBS DNA, 0.385:
QKKC

one-hybrid fitness for binding NBS DNA, 0.53:
QTKC

one-hybrid fitness for binding NBS DNA, 0.369:
RIGS

one-hybrid fitness for binding NBS DNA, 0.695:
RRQA

one-hybrid fitness for binding NBS DNA, 0.373:
QYQS

one-hybrid fitness for binding NBS DNA, 0.367:
QSKC
QHKC

one-hybrid fitness for binding NBS DNA, 0.552:
RRIA

one-hybrid fitness for binding NBS DNA, 0.454:
QKWT

one-hybrid fitness for binding NBS DNA, 0.235:
RHER

one-hybrid fitness for binding NBS DNA, 0.409:
KRAS

one-hybrid fitness for binding NBS DNA, 0.568:
QTKQ

one-hybrid fitness for binding NBS DNA, 0.436:
KRWS

one-hybrid fitness for binding NBS DNA, 0.612:
QCQR

one-hybrid fitness for binding NBS DNA, 0.464:
KRHS
QKLT

one-hybrid fitness for binding NBS DNA, 0.453:
KRNS

one-hybrid fitness for binding NBS DNA, 0.368:
RHGS
VRNR

one-hybrid fitness for binding NBS DNA, 0.584:
RRCA
RRLA

one-hybrid fitness for binding NBS DNA, 0.461:
RMGS

one-hybrid fitness for binding NBS DNA, 0.507:
QRKC

one-hybrid fitness for binding NBS DNA, 0.228:
VCKR

one-hybrid fitness for binding NBS DNA, 0.452:
QCKC

one-hybrid fitness for binding NBS DNA, 0.447:
KRYS

one-hybrid fitness for binding NBS DNA, 0.506:
QAQR

one-hybrid fitness for binding NBS DNA, 0.308:
KRIS

one-hybrid fitness for binding NBS DNA, 0.534:
QTVQ

one-hybrid fitness for binding NBS DNA, 0.546:
RRWA

one-hybrid fitness for binding NBS DNA, 0.297:
QAWT

one-hybrid fitness for binding NBS DNA, 0.586:
RCHR
